Three molecules from PubChem BioAssay (NCI) can be followed below.

This is part of a sample that, as a whole, favours compounds with a hit. Of some 83,000 tested, about 20% had one in any assay.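 Cell lines were cultured in 96-well plates, exposed to a single compound concentration, and assessed for percent growth 48 hours later.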 Unmarked numbers belong to inactive results. The calls were made as follows: active = growth percent below 10; inactive = the rest.

The test has as its system MDA-MB-468 breast. Nature of the test: NCI-60 one-dose screen, 48 h (100 = growth as untreated, 0 = no growth, -100 = all killed). The following applies: 10 µM unless noted.
Consider `Cc1ccc2[nH]c3ccccc3c2c1`, for which the growth is 100%.
The same measure for `CC1=NC2=NC(=O)/C(=C3/N=C(C)C=C(c4ccccc4)N3N)NN2C(c2ccccc2)=C1`: 109%; for `CC(C)(C)CC(C)(C)Nc1c(-c2c(O)c3ccccc3oc2=O)nc2sccn12`: 86.6%.
